Screening data (PubChem BioAssay)
Most compounds without a hit are left out; they make up all but 12% or so of the library.
HP1b binding inh = blocks HP1-beta chromodomain binding to methylated histone tails | AlphaScreen HP1-beta / biotin-H3K9me3 peptide binding | 0.56% of 390,000 active | Potency, µM (series often up to 114 µM), for inactives: at the top dose activity change, negative = inhibition, usual class: inhibitors | AID 540317 | P83916; note: nearly all actives have a fitted effect of over 70% in size
Target sequence (P83916 whole entry, looked up): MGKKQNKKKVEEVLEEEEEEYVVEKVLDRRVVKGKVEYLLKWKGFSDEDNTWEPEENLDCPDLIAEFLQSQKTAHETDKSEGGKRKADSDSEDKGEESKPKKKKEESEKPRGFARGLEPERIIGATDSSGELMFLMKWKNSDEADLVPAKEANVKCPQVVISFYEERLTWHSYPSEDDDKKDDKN
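AlphaScreen: HP1-beta (50 nM) preformed 30 min with biotin-H3(1-18)K9me3 peptide (50 nM) in PBS pH 7.4, 0.01% Tween-20. Compound added for 30 min at RT, then streptavidin donor/nickel chelate acceptor beads (10 ug/mL) for 30 min.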
L3MBTL1 inh = L3MBTL1 (human) inhibition; Q9Y468; AlphaScreen L3MBTL1–H3K9me1 peptide binding; Potency, µM (doses to about 57.1 µM), for the others: top-dose activity, negative = inhibition, actives largely listed as inhibitors; 0.66% of 230,000 active; AID 485360; note: % is set by controls: 0 for no effect and ±100 for the full control effect; nearly all actives have a fitted effect of over 60% in size
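Displacement of a biotinylated histone H3(1-15) peptide monomethylated at Lys9 (75 nM) from L3MBTL1 (50 nM) was measured by AlphaScreen after a 30 min room-temperature compound incubation; cefsulodin titration served as intraplate control.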
BAZ2B inh = BAZ2B (human) inhibition. 4.4% of 360,000 active. Potency, µM (top dose mostly 114 µM), for inactives: at the top dose activity change, negative = inhibition, most hits filed as inhibitors. AlphaScreen BAZ2B-H3K14Ac peptide displacement. Q9UIF8; note: % is set by controls: 0 for no effect and ±100 for the full control effect; nearly all actives have a fitted effect of over 60% in size
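In this displacement format the biotinylated H3(5-23) peptide acetylated at Lys14 serves as ligand at 50 nM, with BAZ2B at 50 nM in PBS pH 7.4 containing 0.01% Tween-20. Donor and acceptor beads are 10 ug/mL final.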
G9a block = G9a (human) methyltransferase inhibition. Q96KQ7. G9a H3K9 monomethylation, AlphaScreen, 2 h. Potency, µM (highest dose often 102 µM), without a hit: at the highest dose activity, negative = inhibition, hits mostly inhibitors. 8.8% of 350,000 active; note: % is set by controls: 0 for no effect and ±100 for the full control effect; nearly all actives have a fitted effect of over 75% in size
Target sequence (Q96KQ7 913-1193 limits assumed): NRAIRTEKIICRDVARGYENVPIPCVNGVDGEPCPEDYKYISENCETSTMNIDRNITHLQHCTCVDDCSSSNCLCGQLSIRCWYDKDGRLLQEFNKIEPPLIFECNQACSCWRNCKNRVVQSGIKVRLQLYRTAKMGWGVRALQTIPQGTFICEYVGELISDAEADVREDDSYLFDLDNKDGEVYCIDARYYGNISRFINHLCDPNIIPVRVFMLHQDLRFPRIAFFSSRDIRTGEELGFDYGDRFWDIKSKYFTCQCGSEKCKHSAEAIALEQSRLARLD
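AlphaScreen read-out: biotin-H3K9 peptide (500 nM) methylation by 20 nM enzyme with 20 uM SAM, 2 h at room temperature after 15 min compound preincubation; anti-monomethyl H3K9 antibody plus donor/acceptor beads, 10 min dark.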
Sfp inh = blocks B. subtilis Sfp PPTase activity | Biochemical Sfp PPTase activity, qHTS | 3.5% of 310,000 active | AID 1490 | Q9F4F7 | Potency, µM, for the others: largest response in the series, negative = inhibition, hits mostly inhibitors;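 note: the enzyme is Sfp with the accession as filed and its product quenches rhodamine fluorescence; 0% = enzyme reaction without inhibitor and -100% = no enzyme wells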
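Compounds were incubated with enzyme (final 15 nM) for 15 min at room temperature before substrate addition started the reaction. Fluorescence at 525 nm excitation, 598 nm emission was recorded immediately and after 30 minutes.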
JMJD2A Tudor inh = inhibitors of human JMJD2A Tudor domain; O75164; AlphaScreen JMJD2A-Tudor / H3K4me3 peptide binding; Potency, µM (highest dose often 114 µM), without a hit: at the highest dose activity change, negative = inhibition, actives largely listed as inhibitors; 4.4% of 390,000 active; AID 504339; note: % is set by controls: 0 for no effect and ±100 for the full control effect; nearly all actives have a fitted effect of over 50% in size
Active calls of the source: *; [ ] = dose if it differs, or a comment. Calls come from the whole dose curve; as a rule, active = well fitted curve in the direction sought with a large enough effect; inconclusive = small, poorly fitted or top-dose-only effect, or another doubt; inactive = no such curve, though single readings can be large; an effect the other way counts as inactive or inconclusive. Potency is the fitted concentration of half-maximal effect.

How did CCc1cccc(OCCCn2ccnc2)c1 do in these assays?
HP1b binding inh: 50.1µM*; L3MBTL1 inh: 0.0%; BAZ2B inh: 31.6µM*; G9a block: 15.8µM*; Sfp inh: -2.2%; JMJD2A Tudor inh: 12.6µM*

Results for COc1ccc(CCC(=O)NNC(=O)c2cccs2)cc1 ?
HP1b binding inh: 23.2%; L3MBTL1 inh: -5.4%; BAZ2B inh: 8.7%; G9a block: 3.0%[2.33 µM]; JMJD2A Tudor inh: -4.7%

What do the screens show for `CCC(=O)N1CCc2cc(Br)cc(S(=O)(=O)N3CCCC(C(=O)Nc4ccc(C)c(F)c4)C3)c21` (stereo unspecified)?
HP1b binding inh: 11.5%; BAZ2B inh: 2.4%; G9a block: 10.8%[59 µM]; JMJD2A Tudor inh: -17.1%

How did Cc1cccc(OCC(=O)OCc2cc(=O)n3nc(C4CC4)sc3n2)c1 do in these assays?
HP1b binding inh: 68.6%; BAZ2B inh: -21.7%; G9a block: 5.9%[59 µM]; JMJD2A Tudor inh: -13.3%

How did CC1CCN(C2=NN3C(=N)/C(=C\c4ccc(OC(=O)c5ccco5)cc4)C(=O)N=C3S2)CC1 do in these assays?
HP1b binding inh: 4.4%; L3MBTL1 inh: -5.8%; BAZ2B inh: -37.0%; G9a block: 17.1%; Sfp inh: 12.4%; JMJD2A Tudor inh: inconclusive

What do the screens show for `COc1cccc(NC(=O)CSC2=Nc3ccccc3C3=NC(CC(=O)NCc4ccc5c(c4)OCO5)C(=O)N23)c1` (stereo unspecified)?
HP1b binding inh: 11.9%; BAZ2B inh: -31.1%; G9a block: 1.0%[59 µM]; JMJD2A Tudor inh: -14.7%

How did COc1cc(OC)c(OC)cc1CN1CCN(Cc2cccn2C)CC1 do in these assays?
HP1b binding inh: 25.1µM*; L3MBTL1 inh: -7.9%; BAZ2B inh: 39.8µM*; G9a block: 3.55µM*; Sfp inh: 50.1µM*; JMJD2A Tudor inh: 3.55µM*

Results for COc1cc(OC)cc(C(=O)Nc2ncn[nH]2)c1 ?
HP1b binding inh: 33.7%; L3MBTL1 inh: 1.8%; BAZ2B inh: inconclusive; G9a block: 22.2%[2.33 µM]; JMJD2A Tudor inh: -33.8%

Results for COc1ccc(-c2ccc(CCC(=O)O)n2NC(=O)c2cccs2)cc1 ?
HP1b binding inh: -2.8%; L3MBTL1 inh: 19.6%[11.4 µM]; BAZ2B inh: -22.6%; G9a block: 14.1µM*; Sfp inh: -12.3%; JMJD2A Tudor inh: -27.3%

How did COc1ccc(S(=O)(=O)Nc2cccc3cccnc23)c([N+](=O)[O-])c1 do in these assays?
HP1b binding inh: 26.7%; JMJD2A Tudor inh: inconclusive

How did O=C(Nc1nc(-c2ccco2)c(-c2ccco2)s1)C1CCC1 do in these assays?
HP1b binding inh: 50.1µM*; L3MBTL1 inh: inconclusive; BAZ2B inh: 31.6µM*; G9a block: inconclusive; Sfp inh: 28.2µM*; JMJD2A Tudor inh: 39.8µM*

How did CCOc1ccc(N2CC(c3nc(-c4cc(OC)c(OC)c(OC)c4)no3)CC2=O)cc1 (stereo unspecified) do in these assays?
HP1b binding inh: 18.1%; BAZ2B inh: -20.4%; G9a block: 1.9%[59 µM]; JMJD2A Tudor inh: -18.3%

Results for CCc1nnc2c(N3CCN(c4cccc(C(F)(F)F)c4)CC3)nc3ccccc3n12 ?
HP1b binding inh: 5.1%; BAZ2B inh: -11.7%; G9a block: -6.1%[59 µM]; JMJD2A Tudor inh: -21.4%

What do the screens show for `Cc1ccc(NC(=O)CCCn2c(=O)c3cccn3c3cccnc32)c(Cl)c1`?
HP1b binding inh: 26.7%; BAZ2B inh: -18.0%; G9a block: 0.1%[59 µM]; JMJD2A Tudor inh: -15.4%

Results for COc1cc(C(=O)OCc2cc(=O)n3ccsc3n2)cc(OC)c1OC ?
HP1b binding inh: 46.0%; BAZ2B inh: -2.1%; G9a block: 12.2%[59 µM]; JMJD2A Tudor inh: -2.0%

How did NC(=O)c1ccccc1NC(=S)NC(=O)c1ccc(Br)o1 do in these assays?
HP1b binding inh: -7.5%; L3MBTL1 inh: 1.4%; BAZ2B inh: 1.7%; G9a block: 44.7µM*; Sfp inh: 22.4µM*; JMJD2A Tudor inh: -17.2%

Results for CC12CCC(c3c1nc1ccccc1[n+]3[O-])C2(C)C (stereo unspecified) ?
HP1b binding inh: 5.2%; L3MBTL1 inh: 5.3%; BAZ2B inh: 4.0%; G9a block: 9.9%[59 µM]; Sfp inh: 8.3%; JMJD2A Tudor inh: 44.7µM*

Results for Cc1cc(C(=O)N/N=C/c2cc(Br)c(Br)o2)n[nH]1 ?
HP1b binding inh: -1.9%; BAZ2B inh: -26.4%; G9a block: 10µM*; Sfp inh: inconclusive; JMJD2A Tudor inh: inconclusive

Results for Cc1ccc(C)c(Cn2c(=O)n(-c3ccccc3)c(=O)c3c4c(sc32)CCCC4)c1 ?
HP1b binding inh: 40.6%; BAZ2B inh: 1.4%; G9a block: -30.4%[59 µM]; JMJD2A Tudor inh: -4.4%

What do the screens show for `CCCC(=O)Nc1ccc(NC(=O)c2ccco2)cn1`?
HP1b binding inh: 32.2%; L3MBTL1 inh: 4.5%; BAZ2B inh: -2.2%; G9a block: -18.9%; Sfp inh: 9.0%; JMJD2A Tudor inh: 9.6%

How did CCCC(=O)Nc1cc(C(=O)NCc2ccccc2)ccc1S(=O)(=O)c1ccc(Cl)cc1 do in these assays?
HP1b binding inh: 34.8%; BAZ2B inh: 3.1%; G9a block: -1.9%[59 µM]; JMJD2A Tudor inh: -4.8%

Results for Cc1ccc(S(=O)(=O)c2nnn3c2nc(NC(C)C)c2sccc23)cc1 ?
HP1b binding inh: 36.4%; BAZ2B inh: -19.8%; G9a block: -12.9%[59 µM]; JMJD2A Tudor inh: -3.3%

What do the screens show for `CCCCNS(=O)(=O)c1ccc2nc(SCC(=O)Nc3sccc3C#N)[nH]c2c1`?
HP1b binding inh: 11.7%; L3MBTL1 inh: -1.4%; BAZ2B inh: 8.7%; G9a block: 70.8µM*; Sfp inh: 63.1µM*; JMJD2A Tudor inh: -17.7%

Results for CCN(C(=S)Nc1cccnc1)c1cccc2ccccc12 ?
HP1b binding inh: -11.1%; L3MBTL1 inh: -7.8%[11.4 µM]; BAZ2B inh: inconclusive; G9a block: inconclusive; Sfp inh: 22.4µM*; JMJD2A Tudor inh: -27.1%

What do the screens show for `Cc1ccc(-n2nc(C)c(/C=N/n3c(C)n[nH]c3=S)c2Cl)cc1`?
HP1b binding inh: 30.4%; BAZ2B inh: 6.8%; G9a block: 3.16µM*; Sfp inh: 6.3%; JMJD2A Tudor inh: -19.7%

Results for CN(C)N1C(=O)/C(=C/c2ccco2)SC1=Nc1ccccc1 ?
HP1b binding inh: -11.2%; JMJD2A Tudor inh: -28.5%

How did NS(=O)(=O)c1ccc(-c2ccc(C=C3C(=O)c4ccccc4C3=O)o2)cc1 do in these assays?
HP1b binding inh: 51.8%; L3MBTL1 inh: 1.8%; BAZ2B inh: -1.4%; G9a block: 17.8%; Sfp inh: 18.3%; JMJD2A Tudor inh: -4.3%
